# Most compounds without a hit are left out; they make up all but 1.6% or so of the library.
# KCNQ2 inh = blocks the rat KCNQ2 potassium channel. B-score at 10 µM. 310,000 tested, 1.1% active. O88943. AID 2156. CHO-K1 KCNQ2, FluxOR thallium flux, 20 min; active compounds read low;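 active = fluorescence ratio B-score at most minus 3 library SDs, with starting brightness B-score within 2 library SDs, cut at about -5.5 in these data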
# KCNQ2 enhance = KCNQ2 (rat) channel potentiation | O88943 | CHO-K1 KCNQ2, FluxOR thallium flux fluorescence; active compounds read high | B-score at 10 µM | 310,000 tested, 0.54% active | AID 2239;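 active = fluorescence ratio B-score at least 3 SD of library B-scores, with initial fluorescence B-score within 3 of them, cut at about 5.3 in these data; same plate scores as AID 2156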;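 note: B-score of peak minus minimum over baseline fluorescence ratio after K+ and Tl+ stimulus; positive B-score means potentiation of KCNQ2 with more thallium influx and brighter signal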
# Hits are given with their value; . = inactive; / = no result given.
SMILES,KCNQ2 inh,KCNQ2 enhance
O=C(/C=C/c1ccccc1)NCc1ccc2c(c1)OCO2,.,.
O=C(c1ccc(COc2ccc3c(c2)CCC3)o1)N1CCN(c2ccccc2)CC1,-7.99,.
Cc1cc(C)c(S(=O)(=O)N(C)CC(=O)N2CCCCC2)c(C)c1,.,/
COc1ccc(C(=O)NCCc2nnc3ccc(SCC(=O)NCc4ccccc4)nn23)cc1,.,/
O=C(CN1C(=O)C2CC=CCC2C1=O)Nc1nc2ccc(F)cc2s1 (stereo not given),-6.73,.
O=C(Nc1ccccc1)N1CCN(S(=O)(=O)c2ccccc2)CC1,.,.
CC1=C(C(=O)Nc2ccccc2)C(c2ccco2)C(C#N)=C(SCc2ccccc2)N1 (stereo not given),-6.5,.
C=CCOc1c(Br)cc(CNc2ccc(NC(=O)C(C)C)c(OC)c2)cc1OCC,.,6.61
O=C(c1cnn2c(C(F)(F)F)cc(-c3ccco3)nc12)N1CCc2ccccc2C1,-7,.
Cc1ccc(S(=O)(=O)N2Cc3ccccc3CC2C(=O)Nc2ccc3c(c2)OCO3)cc1 (stereo not given),-5.64,.
Cn1c(SCC(=O)NC2CCCC2)nnc1-c1ccccn1,.,.
CCN(CC)C(=O)/C(=C/c1ccc2c(c1)OCO2)NC(=O)c1ccc(Br)cc1,-5.9,.
CCC(=O)N(CCC(Cc1ccccc1)c1ccc2c(c1)OCO2)Cc1ccccc1F (stereo not given),.,/
O=C(c1ccc(COc2ccccc2Br)cc1)N1CCCCCC1,.,/
CCOP(=O)(OCC)C(NC(=O)c1cc([N+](=O)[O-])cc([N+](=O)[O-])c1)C(F)(F)F (stereo not given),.,/
O=C(CSCc1ccccc1)N1CCN(c2cccc(C(F)(F)F)c2)CC1,-6.5,.
Cc1ccc2c(c1)N(CC(=O)NC1CCCCC1)C(=O)c1cccnc1O2,.,.
CCCCCCN1CC(=O)N2[C@@H](Cc3c([nH]c4ccccc34)C2(C)C)C1=O,.,.
Cc1c(S(=O)(=O)NC2CCCCC2)c(=O)n(C)c(=O)n1C,.,/
COc1ccc(C(=O)NNC(=O)Cc2ccc([N+](=O)[O-])cc2)cc1,.,.
CN(C)/C=C1/N=C(c2ccccc2)OC1=O,.,.
CCCCn1c(N)c(N(CC(C)C)C(=O)COC(=O)Cc2cccc(OC)c2)c(=O)[nH]c1=O,.,/
Cc1cc(C)c(S(=O)(=O)NCc2ccc3c(c2)OCO3)c(C)c1,.,/
CCOc1ccc(S(=O)(=O)N2CCC(C(=O)NCC3CCCO3)CC2)cc1 (stereo not given),.,.
O=C(Nc1ccc([N+](=O)[O-])cn1)c1cc(-c2cccc(Cl)c2)nc2ccccc12,-5.6,.
SMILES,KCNQ2 inh,KCNQ2 enhance
Cc1onc(-c2ccccc2)c1C(=O)Nc1nc(-c2cc(F)ccc2F)cs1,.,/
O=C(c1cc(-c2ccccc2)nc2ccccc12)N1CCCC1,.,.
Cc1c(N(C(=O)c2ccccn2)C2(C(=O)NC3CCCCC3)CCCCC2)c(=O)n(-c2ccccc2)n1C,.,.
NS(=O)(=O)c1ccc(CCNC(=O)CCc2nc3ccccc3s2)cc1,.,/
CN(C)S(=O)(=O)c1cccc(NC(=O)c2ccc(COc3ccccc3)cc2)c1,-5.8,.
CCOc1cccc(NC(=O)C2CC(=O)N(C)C(=Nc3ccccc3)S2)c1 (stereo not given),.,.
O=C(CSc1nnc(C2CCCCC2)n1-c1ccccc1)NCc1ccco1,-5.6,.
CC(=O)c1ccc(NC(=O)[C@@H]2CCCN2C(=O)OC(C)(C)C)cc1,.,.
c1ccc(-c2c(-c3ccccc3)n(Cc3ccco3)c3ncnc(NCCCn4ccnc4)c23)cc1,-11,.
O=C(N=C1SC2CS(=O)(=O)CC2N1c1cc(Cl)ccc1Cl)C1CCCO1 (stereo not given),.,.
CCOC(=O)c1ccccc1NC(=O)N1CCn2c(C)ccc2C1CC (stereo not given),-6.2,.
CCCCCC(=O)Oc1cccc(N2C(=O)C3CCCCC3C2=O)c1 (stereo not given),.,.
Cc1ccccc1-n1nc2c(c1NC(=O)/C=C\c1ccc3c(c1)OCO3)CSC2,-6.7,.
COc1cccc(C(=O)NN=C2CCCC2)c1,.,/
CN(C)S(=O)(=O)c1cc([N+](=O)[O-])ccc1N1CCCCCC1,.,/
N#Cc1ccsc1NC(=O)C1CCN(C(=O)c2ccc(Cl)cc2)CC1,.,/
CC(=O)c1ccc(NC(=O)CSc2n[nH]c(-c3cccnc3)n2)cc1,.,/
CCNc1nc(NCC)n2c(SC(C(=O)Nc3cc(C)ccc3C)c3ccccc3)nnc2n1 (stereo not given),.,/
Cc1ccsc1/C=N/NC(=O)Cc1ccc(Cl)cc1,.,/
CNC(=O)c1sc(N2N=C3/C(=C/c4ccccc4)CCCC3C2c2ccccc2)nc1C (stereo not given),-6.11,.
Cc1cc(C)c(S(=O)(=O)N(C)CC(N)=O)c(C)c1,-5.6,.
COc1ccc(COC(=O)C2CCN(S(=O)(=O)c3ccc(C)cc3)CC2)cc1,.,.
S=c1[nH]nc(-c2cc(-c3ccccn3)nc3ccccc23)o1,.,.
O=C(c1ccco1)N1CCN(c2ncnc3c2cnn3-c2ccccc2)CC1,.,.
COc1ccc2nc(N3C(=O)CNC3=S)sc2c1,.,.
CCCCSCCCNC(=O)Nc1ccc(C)c(C)c1,.,8.69
CCCn1c(C)cc(C(=O)CSc2nc3ccccc3c(=O)n2Cc2ccco2)c1C,-6,.
Cc1ccccc1OC(=O)n1c(=S)oc2cc(Cl)ccc21,.,6.92

# Screens as filed in PubChem.
